High-throughput results: PubChem BioAssay, National Center for Advancing Translational Sciences (NCATS)
Shiga inhibitor = blocks Shiga toxin action in Vero cells | Vero cells, Shiga toxin protein synthesis inhibition reporter | inhibition, % at 38.7 µM | hit rate 9.2% among 290,000; in the data active = inhibition mostly above about 28%, no sharp cut-off; inactive = mostly below about 43%; note: 0% is about no effect
Marburg entry inh = Marburg virus entry inhibition; Marburg virus pseudotyped entry inhibition, cell reporter; Potency, µM (top dose mostly 37.8 µM), for inactives: at the top dose activity change, negative = inhibition, most hits filed as inhibitors; hit rate 1.8% among 300,000; AID 540276; calls by dose curve; tested in HEK293 cells; note: potency is the fitted concentration of half-maximal effect; % is set by controls: 0 for no effect and ±100 for the full control effect
CHX counter = counter-screen hit for Shiga toxin inhibitors, cycloheximide | AID 2314 | hit rate 12% among 300,000 | cell reporter, cycloheximide protein synthesis inhibition counterscreen | max response, %; in the data active = max response mostly above about 13%, no sharp cut-off; inactive = mostly below about 14%; note: read at 38.3 µM for the half of the compounds with a filed dose; 0% is about no effect
Lassa entry inh = blocks Lassa virus binding to or entry into cells; Lassa virus pseudotype entry inhibition, cell reporter; Potency, µM (top dose mostly 37.9 µM), without a hit: at the top dose activity change, negative = inhibition, actives largely listed as inhibitors; hit rate 1.2% among 300,000; calls by dose curve; tested in HEK293 cells; note: potency is the fitted concentration of half-maximal effect; % is set by controls: 0 for no effect and ±100 for the full control effect; nearly all actives have a fitted effect of over 50% in size
* marks the source's active call; other numbers are inactive results; i = inactive; ? = inconclusive; . = no result shown; + = active, no number; [ ] = another dose, or the depositor's remark. Only some compounds are listed: those with a hit (about 12% of all), similar ones and a draw of the others.

SMILES	Shiga inhibitor	Marburg entry inh	CHX counter	Lassa entry inh
O=C(Nc1ccc2c(c1)OCCO2)c1c(F)cccc1F	74.1*	-17.3%	41.1*	61.6%[14.3 µM]
Cn1cnnc1SCC(=O)Nc1nc(-c2ccccc2)cs1	4.7	27.6%[46.1 µM]	13.0*	-14.9%
N#Cc1nc(-c2ccc(Cl)cc2)oc1NCc1ccco1	91.0*	1.6%	27.8*	26.8%
Cc1ccc2c(=O)c(C(=O)c3ccc(F)cc3)cn(CC(=O)NCc3ccccc3)c2n1	.	.	.	1.0%[46.1 µM]
COc1ccc(OCc2nc(C#N)c(NCc3ccccc3Cl)o2)cc1	.	5.0%[46.1 µM]	.	-23.8%[46.1 µM]
C/C(N)=C(/C#N)C(=O)CSc1nn(-c2ccc(Cl)cc2)c(=S)s1	72.1*	.	47.3*	.
CC1(C)CC(=O)c2sc(NC(=O)c3ccc4ncsc4c3)nc2C1	62.2*	-2.0%	23.9*	.
Cc1cc(N)n(-c2ccccc2)n1	21.0	-1.8%	13.2	6.5%
CC(C)C1Oc2ccccc2N(CC(=O)NC2CCCCC2)C1=O (centres undefined)	56.9	?	3.3	-21.7%
COc1ccc(Br)c(C(=O)Nc2nc3ccccc3[nH]2)c1	68.5*	?	53.7*	4.8%[46.1 µM]
CCOC(=O)c1sc(=NC(=O)c2ccc(S(=O)(=O)N3CC(C)OC(C)C3)cc2)n(C)c1C (centres undefined)	-23.7	-6.9%	0.4	13.0%
CSc1ccccc1NC(=O)Nc1ccc(F)c(Cl)c1	60.8*	-11.6%	34.2*	7.7%
S=C(NCCc1ccccc1)Nc1cnc2ccccc2c1	60.7*	.	31.3*	.
CC(OC(=O)CCC(=O)c1ccc(F)cc1)C(=O)NC1CCCCC1C (centres undefined)	2.4	-14.5%	1.5	12.0%
COc1ccc(O)c(-c2cc(-c3ccccc3Cl)[nH]n2)c1	33.2*	.	25.7*	.
COc1ccccc1CNC(=O)CN1C(=O)COc2ccc(S(=O)(=O)NC3CCCC3)cc21	-9.5	.	21.5*	-0.5%[46.1 µM]
O=C(CN1CCN(c2ccccc2)CC1)N/N=C/c1cccc(F)c1	6.0	?	-0.4	1.8%
C=C1C(=O)O[C@@H]2C[C@@H](C)[C@H]3C=CC(=O)[C@]3(O)C[C@@H]12	28.6	.	14.3*	.
CCOc1cc(/C=N/NC(=O)c2ccccn2)ccc1OC(=O)c1cccs1	42.9*	12.4%	28.4*	8.8%
COc1ccc(-n2c(=O)c3c4c(sc3n(C)c2=O)CN(C(C)=O)CC4)cc1	.	-14.3%[46.1 µM]	.	.
CCOc1cc(/C=N\n2nnnc2N)ccc1O	0.9	.	0.3	.
CCc1ccc(CNC(=O)c2nn(-c3ccc(C)cc3)c(=O)c3c2c2ccccc2n3C)cc1	.	6.4%[46.1 µM]	.	3.3%[46.1 µM]
Oc1ccc(N2CCN(Cc3c(-c4ccccc4)nc4ccccn34)CC2)cc1	0.3	-15.8%[46.1 µM]	0.2	6.9%
CC(=O)Nc1nonc1NC(=O)c1ccc(C(C)(C)C)cc1	57.9*	?	19.7*	?
Cc1ccccc1C(=O)N(C)c1ccccc1C(=O)NCc1ccccc1	-10.1	-12.2%	-3.0	17.8%
SMILES	Shiga inhibitor	Marburg entry inh	CHX counter	Lassa entry inh
COc1ccc(NC(=O)NCc2ccc(Cl)cc2)cc1	2.1	22.4%[46.1 µM]	6.5	-5.9%[46.1 µM]
O=C1/C(=C/N(C(=O)c2ccco2)c2ccc(Cl)cc2)Sc2ccccc21	90.9*	?	39.2*	?
O=C(O)c1cc([N+](=O)[O-])ccc1C(=O)Nc1cccc([N+](=O)[O-])c1	-5.1	?	1.2	3.7%
O=C(CCCc1nc(-c2ccccc2)no1)N1CCOCC1	30.1	17.2%	18.4*	-1.2%
CCOC(=O)c1cccnc1SCC(=O)NC(C)CC (centres undefined)	-1.5	1.0%	-5.0	9.1%
CC(=O)OC[C@H]1O[C@H](C/C=N/OCC[C@@H]2C=C[C@H](OC(C)=O)[C@@H](COC(C)=O)O2)C=C[C@@H]1OC(C)=O	.	10.3%[14.2 µM]	.	.
CCN(CC(=O)Nc1c(F)cccc1F)C(=O)CSc1nnc(-c2ccco2)n1CC	-10.0	5.6%	-1.0	10.1%
CCOc1cc(C2NN=C(c3ccc(C)cc3)S2)ccc1O (centres undefined)	94.1*	?	30.0*	?
CN1CCN(C(=O)c2cc(-c3cccc(Cl)c3)on2)CC1	41.5	?	33.8*	?
CC(C)(C)OC(=O)N1CC[C@H]1COc1cnc[c]([Sn]([CH3])([CH3])[CH3])c1	i	.	-3.3	.
COc1ccc(/C=C2/SC(=S)N(CCCC(=O)Nc3ccc(O)cc3)C2=O)cc1	94.5*	.	51.5*	.
O=C(NC(=S)NCC1CCCO1)c1cccs1 (centres undefined)	25.6	?	12.5*	?
O=C1c2oc3ccccc3c(=O)c2C(c2ccc(Br)cc2)N1c1ccccn1 (centres undefined)	.	.	.	-1.0%[46.1 µM]
CCOC(=O)c1cnc2ccc(OCC)cc2c1NCCCN1CCOCC1	14.7	.	17.6*	.
CC(=O)Nc1ccc(S(=O)(=O)NCCCN2CCN(Cc3ccccc3)CC2)cc1Cl	63.8	14.8%	-1.8	8.2%
CCOCC(=O)Nc1ccc(-c2cn3c(C)csc3n2)cc1	.	.	.	2.5%[46.1 µM]
O=C(CC1C(=O)NCCN1Cc1cccc(F)c1)NCCCCCN1CCOCC1 (centres undefined)	-1.7	?	-1.8	-23.9%
